From PubChem BioAssay (NCATS)
Results filed as inconclusive are left out. The source made the active and inactive calls. The call rests on the fitted dose curve; in most records, active means well fitted curve in the direction sought with a large enough effect; inconclusive means small, poorly fitted or top-dose-only effect, or another doubt; inactive means no such curve, though single readings can be large; an effect the other way counts as inactive or inconclusive.

Experiments:
[1] = molecular target: Rap guanine nucleotide exchange factor 3 (Homo sapiens) (UniProt O95398); test: Confirmatory qHTS for antagonist of cAMP-regulated guanine nucleotide exchange factor 3 (EPAC1) (AID 1645880); further: nearly all actives have a fitted effect of over 55% in size; further: potency means the concentration at half of the fitted maximal effect
Sequence of Rap guanine nucleotide exchange factor 3 (Homo sapiens) (O95398 whole entry, looked up): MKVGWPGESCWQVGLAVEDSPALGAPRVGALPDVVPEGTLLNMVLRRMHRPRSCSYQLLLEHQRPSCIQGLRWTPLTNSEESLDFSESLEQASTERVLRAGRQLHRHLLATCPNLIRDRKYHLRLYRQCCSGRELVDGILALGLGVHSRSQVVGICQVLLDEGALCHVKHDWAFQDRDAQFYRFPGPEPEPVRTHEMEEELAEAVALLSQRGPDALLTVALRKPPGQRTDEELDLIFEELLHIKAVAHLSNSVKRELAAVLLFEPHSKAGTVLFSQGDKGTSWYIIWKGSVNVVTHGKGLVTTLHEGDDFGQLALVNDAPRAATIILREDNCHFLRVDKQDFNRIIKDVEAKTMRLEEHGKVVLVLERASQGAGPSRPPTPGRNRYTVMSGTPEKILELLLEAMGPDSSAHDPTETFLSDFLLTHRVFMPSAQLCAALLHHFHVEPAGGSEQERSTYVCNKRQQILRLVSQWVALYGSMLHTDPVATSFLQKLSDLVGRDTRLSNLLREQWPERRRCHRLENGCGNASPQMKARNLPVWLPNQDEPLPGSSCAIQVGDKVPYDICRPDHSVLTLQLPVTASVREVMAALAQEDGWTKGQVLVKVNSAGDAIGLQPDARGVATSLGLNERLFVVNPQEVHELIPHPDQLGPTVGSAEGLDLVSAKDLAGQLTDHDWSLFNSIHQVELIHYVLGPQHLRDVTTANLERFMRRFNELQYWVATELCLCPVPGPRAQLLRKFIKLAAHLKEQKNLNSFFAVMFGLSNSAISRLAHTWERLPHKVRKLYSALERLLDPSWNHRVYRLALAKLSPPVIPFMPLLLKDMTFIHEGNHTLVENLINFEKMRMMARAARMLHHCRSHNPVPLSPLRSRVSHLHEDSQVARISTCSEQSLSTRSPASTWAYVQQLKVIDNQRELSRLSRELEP
Outline: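 Released BODIPY-GDP fluoresces less than Rap1-bound BODIPY-GDP; the signal is followed at 480/540 nm at 5-min intervals over 30 min, after 5 min at room temperature. Reactions contain 100 nM EPAC1, 250 nM RAP1B-BODIPY-GDP and 50 uM GDP; results are normalized to ATA and DMSO.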

[2] = molecular target: Rap guanine nucleotide exchange factor 3 (Homo sapiens) (UniProt O95398); test: Confirmatory qHTS for agonist of cAMP-regulated guanine nucleotide exchange factor 3 (EPAC1) (AID 1645881);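 further: EPAC1 catalysed release of BODIPY-GDP from Rap1B seen as fluorescence loss; 100% = effect of cAMP agonist control; nearly all actives have a fitted effect of over 75% in size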
[3] = molecular target: Rap guanine nucleotide exchange factor 4 (Homo sapiens) (UniProt Q8WZA2); test: Confirmatory qHTS for agonist of cAMP-regulated guanine nucleotide exchange factor 4 (EPAC2) (AID 1645884);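 further: nucleotide exchange releases bodipy-GDP from Rap1 and this lowers its fluorescence; on the % scale 0 is the no-effect control and ±100 the full control effect; nearly all actives have a fitted effect of over 65% in size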
Sequence of Rap guanine nucleotide exchange factor 4 (Homo sapiens) (Q8WZA2 whole entry, looked up): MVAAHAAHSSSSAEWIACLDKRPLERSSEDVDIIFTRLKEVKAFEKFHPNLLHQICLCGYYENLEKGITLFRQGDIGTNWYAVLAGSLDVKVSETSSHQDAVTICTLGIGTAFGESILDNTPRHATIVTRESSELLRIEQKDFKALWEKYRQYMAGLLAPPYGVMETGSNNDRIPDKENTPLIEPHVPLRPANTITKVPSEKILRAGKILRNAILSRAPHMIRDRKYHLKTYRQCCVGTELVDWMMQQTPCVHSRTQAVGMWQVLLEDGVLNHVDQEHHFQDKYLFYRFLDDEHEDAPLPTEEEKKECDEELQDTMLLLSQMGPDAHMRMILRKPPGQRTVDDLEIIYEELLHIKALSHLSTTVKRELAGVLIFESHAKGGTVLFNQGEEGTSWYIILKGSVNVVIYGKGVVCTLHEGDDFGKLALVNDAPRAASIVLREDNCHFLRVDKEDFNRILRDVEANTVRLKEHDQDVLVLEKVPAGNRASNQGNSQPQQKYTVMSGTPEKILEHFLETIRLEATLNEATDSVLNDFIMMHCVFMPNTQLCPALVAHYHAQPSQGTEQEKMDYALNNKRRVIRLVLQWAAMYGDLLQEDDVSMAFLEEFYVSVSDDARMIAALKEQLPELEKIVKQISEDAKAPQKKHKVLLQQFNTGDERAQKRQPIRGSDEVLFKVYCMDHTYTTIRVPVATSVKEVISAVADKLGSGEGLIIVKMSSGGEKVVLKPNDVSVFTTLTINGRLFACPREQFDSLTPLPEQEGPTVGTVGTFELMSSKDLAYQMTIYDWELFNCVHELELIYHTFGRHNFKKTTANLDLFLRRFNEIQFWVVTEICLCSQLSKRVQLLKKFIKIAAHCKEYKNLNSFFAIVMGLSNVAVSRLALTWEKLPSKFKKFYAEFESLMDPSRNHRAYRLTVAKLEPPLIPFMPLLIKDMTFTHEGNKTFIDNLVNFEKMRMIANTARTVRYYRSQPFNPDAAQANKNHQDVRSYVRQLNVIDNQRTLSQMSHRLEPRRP

[4] = molecular target: Rap guanine nucleotide exchange factor 4 (Homo sapiens) (UniProt Q8WZA2); test: Confirmatory qHTS for antagonist of cAMP-regulated guanine nucleotide exchange factor 4 (EPAC2) (AID 1645885); further: nearly all actives have a fitted effect of over 25% in size; further: potency means the concentration at half of the fitted maximal effect; on activity change, negative = inhibition: on the % scale 0 is the no-effect control and ±100 the full control effect
[5] = molecular target: Rap guanine nucleotide exchange factor 3 (Homo sapiens) (UniProt O95398); test: Counterscreen qHTS for antagonist of cAMP-regulated guanine nucleotide exchange factor 3 (EPAC1) (AID 1645888); further: % of control where 0% means no effect
Outline: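 Measured: fluorescence of BODIPY-GDP bound to Rap1B, which falls as exchange proceeds. Conditions include 50 uM competing GDP, 5 and 30 min reads, and a later cAMP challenge for antagonist detection.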

O=C1[C@H](Cc2ccccc2)NCCCC[C@H](c2ccco2)N1Cc1ccccc1
inactive: Potency [1] | Potency [2] | Potency [3] | Potency [4]

CCc1ccccc1NC(=O)c1oc(=O)c2ccccc2c1-c1ccccc1
inactive: Potency [1] | Potency [2] | Potency [3] | Potency [4]

COC(=O)c1cc(CNC(=O)c2ccccn2)cc(NC(=O)c2ccccc2OC)c1
inactive: Potency [1] | Potency [2] | Potency [3] | Potency [4]

Cc1cc(-c2cc(F)cc3c2OC(CNC(=O)CCn2cncn2)C3)ccc1F (configuration not stated)
inactive: Potency [1] | Potency [2] | Potency [3] | Potency [4]

O=C(Nc1ccc(Cl)cc1)N[C@@H]1CC[C@H](CCNS(=O)(=O)c2ccccc2F)O[C@@H]1CO
inactive: Potency [1] | Potency [2] | Potency [3] | Potency [4]

Cc1nc(C)n(CC(=O)NCC2Cc3cc(-c4cccc(OC(F)(F)F)c4)ccc3O2)n1 (configuration not stated)
active: Potency [4] 44.1 µM
inactive: Potency [1] | Potency [2] | Potency [3]

O=C(O)c1cc(-c2ccc(-c3c(-c4ccc5c(c4)OCO5)noc3-c3ccsc3)cc2)nc2ccccc12
inactive: Potency [2] | Potency [3]
active: Potency [1] 75.7 µM | Potency [4] 37.9 µM

Cc1cc(NC(=O)CSc2nc(-c3ccccc3)nc3c2c(=O)n(C)c(=O)n3C)no1
inactive: Potency [1] | Potency [2] | activation [3] 0% [at 17.1 µM, percent relative to cAMP agonist control] | Potency [4]

CN(C)c1ccc(/C=C/c2ccnc3ccc4ccccc4c23)cc1
inactive: Potency [2] | Potency [3]
active: Potency [1] 49.8 µM | Potency [4] 55.5 µM

COc1ccccc1NC(=O)Nc1nc(CC(=O)Nc2ccc(N(C)C)cc2)cs1
inactive: Potency [1] | Potency [2] | activation [3] 15.9% [at 17.1 µM, percent relative to cAMP agonist control] | Potency [4]

COc1ccc(S(=O)(=O)N2CCOC23CCN(S(=O)(=O)c2cccs2)CC3)cc1
inactive: Potency [1] | Potency [2] | activation [3] 4.26% [at 17.1 µM, percent relative to cAMP agonist control] | Potency [4] | activity change, negative = inhibition [5] -10.2% [at 30.8 µM]

CC(=O)C(Sc1nnnn1-c1ccc(O)cc1)c1ccccc1 (configuration not stated)
inactive: Potency [1] | Potency [2] | Potency [3] | Potency [4] | Potency [5]

Cc1cc(N(C)C)cc(C)c1/C=C/c1ccnc2ccccc12
inactive: Potency [1] | Potency [2] | Potency [3]
active: Potency [4] 13.9 µM

CC(=O)CCc1oc2ccc(C)cc2c1-c1ccccc1
inactive: Potency [1] | Potency [2] | Potency [3] | Potency [4]

CC(=O)c1ccc(NC(=O)CC2Nc3cccc4cccc(c34)NC2=O)cc1 (configuration not stated)
active: Potency [1] 75.7 µM
inactive: Potency [2] | Potency [3] | Potency [4]

CCOC(=O)N1CCC(N2CCOc3ccc(CN4CCC(O)(c5cccnc5)CC4)cc3C2)CC1
inactive: Potency [1] | Potency [2] | Potency [3] | Potency [4]

CN1C(=O)Cc2cc(S(=O)(=O)N3CCN(c4ccccc4F)CC3)ccc21
inactive: Potency [1] | Potency [2] | Potency [3] | Potency [4]

COc1ccc(N2CCN(C(=O)COC(=O)c3ccc(C)o3)CC2)cc1
inactive: Potency [1] | Potency [2] | activation [3] 5.39% [at 17.1 µM, percent relative to cAMP agonist control] | Potency [4] | activity change, negative = inhibition [5] -20% [at 30.8 µM]

COc1cc(C)ccc1S(=O)(=O)N1CCCCCC1
inactive: Potency [1] | Potency [2] | Potency [3] | Potency [4] | Potency [5]

O=C(COC(=O)/C=C/c1cccc(C(F)(F)F)c1)NC(=O)NC1CCCC1
inactive: Potency [1] | Potency [2] | activation [3] 4.78% [at 17.1 µM, percent relative to cAMP agonist control] | Potency [4]

CCN(CC(=O)Nc1ccccc1C(F)(F)F)C(=O)c1cc2c(s1)CCCCC2
inactive: Potency [1] | Potency [2] | Potency [3] | Potency [4] | Potency [5]

N#CCC(=O)Nc1sc2c(c1C(N)=O)CCCC2
inactive: Potency [1] | Potency [2] | activation [3] 10.1% [at 17.1 µM, percent relative to cAMP agonist control] | Potency [4] | activity change, negative = inhibition [5] -6.4% [at 30.8 µM]

COc1ccc(N2CCN(S(=O)(=O)c3cc4c(cc3C)NC(=O)CO4)CC2)cc1
inactive: Potency [1] | Potency [2] | Potency [3] | Potency [4] | Potency [5]

CCC(=O)N1N=C(c2cccs2)CC1c1ccc(OC)cc1 (configuration not stated)
inactive: Potency [1] | Potency [2] | Potency [3] | Potency [4] | Potency [5]

COc1ccc(CCn2c(=N)c(S(=O)(=O)c3ccc(C)cc3)cc3c(=O)n4ccccc4nc32)cc1
inactive: Potency [2] | activation [3] -30.1% [at 17.1 µM, percent relative to cAMP agonist control] | Potency [4]
active: Potency [1] 79.4 µM

CCN(CCn1cccn1)Cc1c(C(=O)N2CCCCCCC2)nc2ccc(Cl)cn12
inactive: Potency [1] | Potency [2] | Potency [3] | Potency [4]

COc1ccc(OC)c2c(/C=C/c3c(C)[nH]c4ccccc34)ccnc12
inactive: Potency [1] | Potency [2] | Potency [3] | Potency [4]

COc1ccc(-c2[nH]c(-c3ccc(SC)cc3)nc2SCC(=O)Nc2nccs2)cc1
inactive: Potency [2] | Potency [3] | Potency [4]
active: Potency [1] 84.9 µM

Clc1ccc(NCc2nc3ccccc3n2CCOc2ccccc2)cc1
inactive: Potency [1] | Potency [2] | Potency [3] | outcome [4] inactive [at 12.7 µM] | Potency [5]

Cc1ccc(S(=O)(=O)N2[C@@H](CO)CO[C@H]2CC(=O)c2ccc(F)cc2)cc1
inactive: Potency [1] | Potency [2] | Potency [3] | Potency [4]

CCOc1ccc(CN2C(=O)c3ccccc3Sc3ccc(C(=O)NCc4ccc5c(c4)OCO5)cc32)cc1
inactive: Potency [1] | Potency [2] | Potency [3] | outcome [4] inactive [at 12.7 µM] | Potency [5]

Clc1ccc(CSc2nncn3c2cc2occc23)cc1
inactive: Potency [2] | Potency [3] | Potency [4] | Potency [5]
active: Potency [1] 75.7 µM

O=C(O)c1ccccc1N/N=C/C1=C(N2CCOCC2)C(=C\c2ccccc2)/CC1
active: Potency [1] 67.5 µM
inactive: Potency [2] | Potency [3] | Potency [4] | Potency [5]

C[C@H](c1ccccc1)N1C[C@@H](COCc2ccccc2)Oc2cc(N3CC[C@@H](O)C3)ccc2S1(=O)=O
inactive: Potency [1] | Potency [2] | Potency [3] | Potency [4] | Potency [5]

COc1ccc(CN2C(=O)CN(S(C)(=O)=O)CC2(C)C(=O)Nc2c(C)cccc2C)cc1OC (configuration not stated)
inactive: Potency [1] | Potency [2] | activation [3] 5.79% [at 17.1 µM, percent relative to cAMP agonist control] | Potency [4] | activity change, negative = inhibition [5] -5.99% [at 30.8 µM]

COC(=O)C(Cc1ccc(O)cc1)NC(=O)CCc1nc2ccccc2s1 (configuration not stated)
inactive: Potency [1] | Potency [2] | Potency [3] | Potency [4]

CC(=Cc1ccccc1)C=C1SC(=S)N(CCCC(=O)Nc2ccc(C(=O)O)c(O)c2)C1=O
inactive: Potency [2] | Potency [3] | Potency [4] | Potency [5]
active: Potency [1] 37.9 µM

CC1Sc2ccc(C(=O)OCc3ccccc3Cl)cc2NC1=O (configuration not stated)
inactive: Potency [1] | Potency [2] | Potency [3] | Potency [4]

O=C(CCNC(=O)c1ccccc1Cl)NCC(c1ccc(F)cc1)N1CCOCC1 (configuration not stated)
inactive: Potency [1] | Potency [2] | Potency [3] | Potency [4] | Potency [5]

OC(c1ccc(Cl)c(Cl)c1)c1ncc(-c2ccc(Cl)cc2)[nH]1 (configuration not stated)
inactive: Potency [1] | Potency [2] | activation [3] -3.18% [at 17.1 µM, percent relative to cAMP agonist control] | Potency [4] | activity change, negative = inhibition [5] -2.17% [at 30.8 µM]

CCCCN(C(=O)c1cccc2c(=O)c(C)c(-c3ccccc3)oc12)c1ccccc1
inactive: Potency [1] | Potency [2] | activation [3] 8.49% [at 17.1 µM, percent relative to cAMP agonist control] | Potency [4]

NS(=O)(=O)c1cc(C(=O)NC2CCSc3ccccc32)ccc1Cl (configuration not stated)
inactive: Potency [2] | Potency [3] | Potency [5]
active: Potency [1] 13.5 µM | Potency [4] 30.1 µM

CC(=O)Nc1ccc(NS(=O)(=O)c2cn(C)c(=O)n(C)c2=O)cc1
inactive: Potency [1] | Potency [2] | activation [3] 8.18% [at 17.1 µM, percent relative to cAMP agonist control] | Potency [4] | activity change, negative = inhibition [5] 9.16% [at 30.8 µM]

COc1ccc(Cl)cc1NC(=O)CN(C)C(=O)c1cc2c(s1)CCC(C)C2 (configuration not stated)
inactive: Potency [1] | Potency [2] | Potency [3] | Potency [4]

O=C(Nc1nc(-c2ccccc2)cs1)c1ccccc1NS(=O)(=O)c1ccc(F)cc1
active: Potency [1] 19 µM | Potency [4] 19 µM
inactive: Potency [2] | Potency [3]

COC(=O)c1[nH]c2cc(C)ccc2c1NC(=O)CN1CCCc2ccccc21
inactive: Potency [1] | Potency [2] | Potency [3] | Potency [4] | Potency [5]

COc1ccc(-n2nnnc2SCC(=O)c2ccc(O)c(O)c2)cc1
inactive: Potency [2] | Potency [3] | Potency [4] | Potency [5]
active: Potency [1] 9.53 µM

Cc1[nH]c2ccccc2c1C(c1ccccc1)c1cccs1 (configuration not stated)
inactive: Potency [1] | Potency [2] | Potency [3] | Potency [4] | Potency [5]

NC(=O)Nc1ccc(/C=C2\C=Cc3ccccc32)cc1
active: Potency [4] 44.1 µM
inactive: Potency [1] | Potency [2] | Potency [3]

CCCCN(Cc1ccc(C(=O)N[C@H](C(=O)O)C(C)C)cc1)C(=O)C(c1ccccc1)c1ccccc1
inactive: Potency [1] | Potency [2] | activation [3] 8.93% [at 17.1 µM, percent relative to cAMP agonist control] | Potency [4]

COc1ccc2oc(C(=O)N(C)CCOc3ccc(Cl)cc3)c(C)c2c1
inactive: Potency [1] | Potency [2] | activation [3] 7.19% [at 17.1 µM, percent relative to cAMP agonist control] | Potency [4] | activity change, negative = inhibition [5] -14.2% [at 30.8 µM]

NC(=O)COC(=O)c1ccc(Cl)c(S(=O)(=O)N(Cc2ccccc2)c2ccc(Cl)cc2)c1
inactive: Potency [1] | Potency [2] | activation [3] 4.76% [at 17.1 µM, percent relative to cAMP agonist control] | Potency [4] | activity change, negative = inhibition [5] -4.28% [at 30.8 µM]

COC(=O)c1ccccc1NC(=O)CN1C(=O)COc2ccc(Cl)cc21
inactive: Potency [1] | Potency [2] | Potency [3] | Potency [4] | Potency [5]
